In PubChem BioAssay (NCI):
This is part of a sample that, as a whole, favours compounds with a hit. Of some 83,000 tested, about 20% had one in any assay.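 The test compound was applied at a single concentration to cells in 96-well plates for 48 hours, and percent growth was recorded.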 A number with no mark means an inactive call. Activity calls are given as the source filed them. How the source made its calls: active means growth percent below 10; inactive means the rest.

Experiments:
Assay in all cases: NCI-60 one-dose screen, 48 h (100 = growth as untreated, 0 = no growth, -100 = all killed)
Conditions in all cases: 10 µM unless noted
DU-145 prostate = system: DU-145 prostate
K-562 leukemia = system: K-562 leukemia
MALME-3M melanoma = system: MALME-3M melanoma
MDA-MB-231 breast = system: MDA-MB-231 breast
RXF 393 renal = system: RXF 393 renal
SF-268 CNS = system: SF-268 CNS
SF-295 CNS = system: SF-295 CNS
SF-539 CNS = system: SF-539 CNS
UACC-257 melanoma = system: UACC-257 melanoma
M14 melanoma = system: M14 melanoma
HCT-15 colon = system: HCT-15 colon
HT29 colon = system: HT29 colon
SNB-75 CNS = system: SNB-75 CNS
PC-3 prostate = system: PC-3 prostate
SK-MEL-5 melanoma = system: SK-MEL-5 melanoma
UACC-62 melanoma = system: UACC-62 melanoma
LOX IMVI melanoma = system: LOX IMVI melanoma
SK-MEL-28 melanoma = system: SK-MEL-28 melanoma
SNB-19 CNS = system: SNB-19 CNS
U251 CNS = system: U251 CNS

| Structure (SMILES) | growth (DU-145 prostate) | growth (K-562 leukemia) | growth (MALME-3M melanoma) | growth (MDA-MB-231 breast) | growth (RXF 393 renal) | growth (SF-268 CNS) | growth (SF-295 CNS) | growth (SF-539 CNS) | growth (UACC-257 melanoma) | growth (M14 melanoma) | growth (HCT-15 colon) | growth (HT29 colon) | growth (SNB-75 CNS) | growth (PC-3 prostate) | growth (SK-MEL-5 melanoma) | growth (UACC-62 melanoma) | growth (LOX IMVI melanoma) | growth (SK-MEL-28 melanoma) | growth (SNB-19 CNS) | growth (U251 CNS) |
| --- | --- | --- | --- | --- | --- | --- | --- | --- | --- | --- | --- | --- | --- | --- | --- | --- | --- | --- | --- | --- |
| O=C(Nc1nc(-c2ccccc2Cl)cs1)c1cc(-c2ccccc2)nc2ccc(Cl)cc12 | 77.8% | 25.2% | 63.9% | 46.8% | 87.2% | 44.7% | 81.1% | -7.04% (active) | 84.6% | 4.1% (active) | 11.9% | 85.3% | 92.9% | 73.2% | 43.8% | 41.8% | 21.6% | 70.8% | – | – |
| COc1ccc(Cn2nc(-c3ccccc3)c3c2CCc2cnoc2-3)cc1 | 96.9% | 36.3% | 109% | 55.6% | – | 81% | 59.5% | 85.4% | 90.9% | 89.2% | 67.6% | 84% | 65.5% | 52.9% | 74.5% | 51.5% | 72.8% | 84.8% | 82.2% | 78% |
| Cc1n[nH]c(C)c1-c1c(C)n[nH]c1C | 9.47% (active) | 5.03% (active) | -38.3% (active) | -14.5% (active) | -47.8% (active) | 19.1% | 18.8% | -54.6% (active) | 39.6% | -4.4% (active) | -13.6% (active) | 7.37% (active) | 35.2% | 17.8% | 0.89% (active) | 7.89% (active) | -64.3% (active) | 11.9% | – | 1.27% (active) |
| COc1ccc2c(/C=C3/C(=O)NC(=S)NC3C)cc(=O)oc2c1 (configuration not stated) | 108% | 98.1% | 99.4% | 103% | 98.4% | 89.4% | 97.9% | 101% | 83.5% | 109% | 103% | 88.8% | 87.3% | 78.6% | 99.4% | 96.8% | 95.3% | 109% | – | 94.2% |
| COc1ccc(C(=O)c2cc3c(N)c(C(=O)Nc4cccc(Cl)c4)sc3nc2C)cc1 | 18% | 6.91% (active) | 51.2% | 28.4% | – | 44.7% | 31.3% | -15.5% (active) | 71.4% | 17.9% | 21% | -3.3% (active) | -10.1% (active) | 27.9% | 9.91% (active) | 39.3% | 48.2% | – | 41.8% | 23% |
| Cc1ccc2[nH]c(=S)n(-c3ccc(S(=O)(=O)Nc4ccc(Cl)nn4)cc3)c(=O)c2c1 | 109% | 102% | 101% | 101% | – | 101% | 104% | 95.6% | 99.7% | -69.5% (active) | 101% | 103% | 97.8% | 103% | 101% | 98.5% | 100% | – | 97.5% | 100% |
| NC(=O)C1(N2CCCCC2)CCN(CCCC(=O)c2ccc(F)cc2)CC1 | 5.34% (active) | 10.8% | 57.1% | 29.7% | – | 38.4% | 4.82% (active) | -3.17% (active) | 47.1% | 44.8% | 93.6% | 5.09% (active) | 23.5% | 30.2% | 4.4% (active) | 29.3% | 42.4% | – | 32.3% | 23.2% |
| Cn1c(=O)c2[nH]c(CCCc3nc4c([nH]3)c(=O)n(C)c(=O)n4C)nc2n(C)c1=O | 118% | 105% | 108% | 113% | – | 104% | 111% | 98.9% | 114% | 111% | 115% | 109% | 105% | 94% | 103% | 96.8% | 105% | – | 101% | 107% |
| C[C@@H]1CN(Cc2ccc(/C=C/c3n[nH]c4ccc5nc(-c6cn[nH]c6C(F)(F)F)c6c(c5c34)CCCC6)cc2)C[C@H](C)O1 | 27.7% | 10.4% | 41.2% | 12.9% | – | 36.5% | 38.4% | 7.28% (active) | 75.5% | 18.9% | 7.35% (active) | 7.17% (active) | -4.9% (active) | 22.7% | 40.3% | 44.3% | 8.23% (active) | – | 57.1% | 46.1% |
| CCc1c(Nc2ccc(C)cc2)[nH]c(N)nc1=S | 104% | 115% | 103% | 98.8% | 113% | 103% | 96.2% | 103% | 104% | 98.7% | 99.7% | 103% | 93.5% | 107% | 101% | 93.8% | 105% | 104% | – | 97% |
| O=C(c1ccccc1)N1N=C(c2ccc(-n3ccc(C(F)(F)F)n3)cc2)CC1c1ccc[nH]1 (configuration not stated) | 104% | 65.1% | 93.6% | 97.6% | 97.1% | 98.6% | 97.1% | 92.6% | 90.1% | 79% | 70.6% | 87.1% | 80.6% | 83.3% | 101% | 89.6% | 80% | 92.2% | 92.7% | – |
| COc1cc(NCC(O)CN(CC(C)C)CC(C)C)c2nc(C)ccc2c1 (configuration not stated) | 97.9% | 78.4% | 119% | 55.9% | – | 78.9% | 100% | 108% | 54.1% | 88.6% | 84.8% | 80.2% | 97.9% | 75.3% | 93.5% | 88.9% | 90.1% | 100% | 96% | 91.3% |
